# Measured values from PMC5540273 (PLoS ONE, 2017).
# Test system: FGFR2
# Conditions: concentration: 1 μM, replicates: in singlicate; n = 1
# 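Note: KINOMEscan kinase panel screen.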
row,SMILES,%Inh
1,CCS(=O)(=O)c1ccc(OC)c(Nc2nccc(-c3c(-c4cccc(NC(=O)c5c(F)cccc5F)c4)nn4ncccc34)n2)c1 [GSK326180],0%
2,COc1cc(Nc2nccc(-c3c(-c4cccc(NC(=O)c5c(F)cccc5F)c4)nn4ncccc34)n2)cc(OC)c1OC [GSK327238],61%
3,COc1ccc(-c2coc3ccc(-c4nnc(SCc5ccc(OC)c(C(F)(F)F)c5)o4)cc23)cc1,17%
4,Oc1cc(Nc2ccnc3cc(I)ccc23)ccc1F [GW552771],0%
5,O=c1[nH]cc(-c2ccc(N3CCOCC3)cc2)c2sc(-c3cn[nH]c3)cc12 [GSK2276055],0%
6,FC(F)(F)c1ccc(/C=C/c2cncnc2Nc2ccc3[nH]c(Cc4ccccc4)nc3c2)cc1 [GW709199],0%
7,Nc1ncnc2c1nc(-c1ccccc1)n2-c1ccccc1 [SKF-97293],20%
8,Cn1cc(-c2ccc3c(c2)CCN3C(=O)Cc2cccc(Cl)c2)c2c(N)ncnc21 [GSK2606590],0%
9,Cc1ccc(C(=O)Nc2ccc(Nc3ccnc4cc(-c5nccs5)ccc34)cc2O)cc1.Cl [GW494702],35%
10,COc1cc(Nc2ncc3c(C)nc(-c4cc5ccccc5[nH]4)n3n2)cc(OC)c1OC [GW869516],21%
11,COc1ccc(CNC(=O)NC2CCN(c3ccnc(Nc4ccc(F)cc4)n3)CC2)cc1 [GSK1379788],0%
12,CCn1c(-c2nonc2N)nc2c(C#CC(C)(C)O)nc(OC[C@H](N)c3ccccc3)cc21 [GSK943949],4%
13,Cl.c1ccc(-c2ccc3c(Nc4ccc5[nH]ncc5c4)ccnc3c2)nc1 [GW440137],0%
14,COc1cccc(-c2ccc3c(NC(=O)C4CC4)n[nH]c3n2)c1 [SB-710903],0%
15,COc1cccc(C(=O)Nc2cccc(Oc3ccc4nc(NC(=O)C5CC5)cn4n3)c2)c1,88%
16,CNC(=O)c1ccccc1Nc1nc(Nc2ccc(N3CCOCC3)cc2)ncc1Cl.Cl [GSK1576028],97.2%
17,O=C(Nc1cccc(Oc2ccc3nc(NC(=O)C4CC4)cn3n2)c1)c1ccccc1C(F)(F)F,23%

row,SMILES,%Inh
1,Cc1ccc(S(=O)(=O)Nc2ccc(Nc3nccc(Nc4cccc5[nH]ncc45)n3)cc2)cc1 [GSK581271],15%
2,Cc1cccc(NC(=O)Nc2ccc(Oc3ncnc4ccn(C)c34)cc2)c1,0%
3,CC(=O)Nc1nc2cnc(Nc3cc(NC(=O)c4cccc(C5(C#N)CC5)c4Cl)ccc3C)nc2s1,15%
4,COc1cccc(C2=C(Nc3ccc(Cl)c(C(=O)O)c3)C(=O)NC2=O)c1 [SB-390769],0%
5,CN(C)S(=O)(=O)c1cc(-c2ccc3nccc(-c4cccc(S(N)(=O)=O)c4)c3c2)cnc1N [GSK1669921],22%
6,O=C(Nc1ccccc1F)NC1CCN(c2ccnc(Nc3ccc(F)cc3)n2)CC1 [GSK1379800],0%
7,O=C(Nc1n[nH]c2cc(-c3ccoc3)ccc12)C1CC1 [SB-738481],0%
8,CSc1cccc2c(-c3ccncn3)c(-c3ccc(F)cc3)nn12 [GW514786],0%
9,CN(c1ccc(NC(=O)Nc2cc(C(F)(F)F)ccc2F)cc1)c1ccnc(Nc2ccc(S(N)(=O)=O)cc2)n1 [GW809893],70%
10,O=C(Nc1cccc(-c2nn3ncccc3c2-c2ccnc(Nc3ccccc3)n2)c1)c1c(F)cccc1F [GSK198271],7%
11,c1ccc(-c2n[nH]cc2Nc2ccnc3ccccc23)nc1 [GW694077],0%
12,Cl.Cl.NCC(C(=O)Nc1cc(Br)c(-c2ccnc3[nH]ccc23)s1)c1ccccc1 (stereo not drawn) [GSK1269851],8%
13,O=C(Nc1cccc(-c2nn3ccccc3c2-c2ccnc(Nc3cccc(C(F)(F)F)c3)n2)c1)c1c(F)cccc1F [GSK292658],20%
14,Cc1ccc(C)c(NC(=O)NC2CCN(c3ccnc(Nc4ccc(F)cc4)n3)C2)c1 (stereo not drawn) [GSK1379720],14%
15,COCCOCCOc1cc2ncc3c4ccc(C#N)cc4[nH]c3c2cc1OC,25%
16,CN1CCN(Cc2cccc(-c3ccc4c(Nc5ccc(Oc6ccccc6)cc5)ccnc4c3)c2)CC1 [GW578342],0%
